Experimental findings from PubChem BioAssay (NCATS) are described below.

Inconclusive results are not listed. Calls of active or inactive are those of the source. Calls follow the shape of the dose curve; as a rule, active = well fitted curve in the direction sought with a large enough effect; inconclusive = small, poorly fitted or top-dose-only effect, or another doubt; inactive = no such curve, though single readings can be large; an effect the other way counts as inactive or inconclusive.

Test [1] is described as follows: qHTS of pediatric cancer cell lines to identify multiple opportunities for drug repurposing: Primary screen for BT-12 cells (AID 1347101). Also: nearly all actives have a fitted effect of over 25% in size. Also: potency is read from the fitted curve at half-maximal effect. A digest of the protocol: (§1)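 Cells (500-1,000/well) rested 5 h, then received compounds for 48 h; metabolically active cells were measured by CellTiter-Glo luminescence. Final concentrations spanned up to 46 µM (MIPE, 11-point) or 0.59 nM-46 µM (NPC, 8-point) in primary screens, 11-point in follow-ups.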
(In general: qHTS replaces the single test concentration by a dilution series.)

Test [2] in a line: qHTS of pediatric cancer cell lines to identify multiple opportunities for drug repurposing: Primary screen for OHS-50 cells (AID 1347103). Also: nearly all actives have a fitted effect of over 40% in size. Also: potency is read from the fitted curve at half-maximal effect. A digest of the protocol:
as §1

Test [3] is described as follows: qHTS of pediatric cancer cell lines to identify multiple opportunities for drug repurposing: Primary screen for RD cells (AID 1347104). Also: nearly all actives have a fitted effect of over 55% in size. Also: potency is read from the fitted curve at half-maximal effect. The method in brief:
(§2)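 Phenotypic viability qHTS, 48 h compound exposure, CellTiter-Glo luminescence read-out; multi-concentration dosing so that potency and efficacy derive directly from the primary screen's curves.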

Test [4] can be described thus: qHTS of pediatric cancer cell lines to identify multiple opportunities for drug repurposing: Primary screen for MG 63 (6-TG R) cells (AID 1347105). Also: nearly all actives have a fitted effect of over 50% in size. Also: potency is read from the fitted curve at half-maximal effect. A digest of the protocol:
as §2

A short description of test [5]: qHTS of pediatric cancer cell lines to identify multiple opportunities for drug repurposing: Primary screen for control Hh wild type fibroblast cells (AID 1347106). Also: nearly all actives have a fitted effect of over 55% in size. Also: potency is read from the fitted curve at half-maximal effect.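 As to activity change, negative = cytotoxic: a drop in luminescence marks cytotoxicity and a rise apparent proliferation.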 The method in brief:
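Viability after 48 h compound treatment at 37C, 500-1,000 cells/well, read as ATP luminescence with CellTiter-Glo. Primary screens used 11-point (MIPE, 0.78 nM-46 µM) or 8-point (NPC, 0.59 nM-46 µM) final concentrations; follow-up screens used 11-point dilutions.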

A short description of test [6]: qHTS of pediatric cancer cell lines to identify multiple opportunities for drug repurposing: Primary screen for Rh41 cells (AID 1347108). Also: nearly all actives have a fitted effect of over 70% in size. Also: potency is read from the fitted curve at half-maximal effect.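 As to activity change, negative = cytotoxic: luminescence drop marks cytotoxic hits.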 A digest of the protocol:
as §2

Test [7] can be described thus: qHTS of pediatric cancer cell lines to identify multiple opportunities for drug repurposing: Primary screen for Rh18 cells (AID 1347102). Also: nearly all actives have a fitted effect of over 65% in size. The method in brief:
as §1

Test [8] can be described thus: qHTS of pediatric cancer cell lines to identify multiple opportunities for drug repurposing: Primary screen for Rh30 cells (AID 1347107). Also: nearly all actives have a fitted effect of over 75% in size. Also: potency is read from the fitted curve at half-maximal effect. The method in brief:
as §1

Test [9] in a line: qHTS of pediatric cancer cell lines to identify multiple opportunities for drug repurposing: Confirmatory screen for NB1643 cells (AID 1347109). Also: potency is read from the fitted curve at half-maximal effect; nearly all actives have a fitted effect of over 45% in size. The method in brief: as §1
A short description of test [10]: qHTS of pediatric cancer cell lines to identify multiple opportunities for drug repurposing: Confirmatory screen for BT-12 cells (AID 1347112). Also: potency is read from the fitted curve at half-maximal effect; nearly all actives have a fitted effect of over 55% in size. A digest of the protocol: as §1
Test [11] can be described thus: qHTS of pediatric cancer cell lines to identify multiple opportunities for drug repurposing: Confirmatory screen for LAN-5 cells (AID 1347113). Also: potency is read from the fitted curve at half-maximal effect; nearly all actives have a fitted effect of over 65% in size. The method in brief: as §1
Test [12] is described as follows: qHTS of pediatric cancer cell lines to identify multiple opportunities for drug repurposing: Confirmatory screen for DAOY cells (AID 1347114). Also: potency is read from the fitted curve at half-maximal effect; nearly all actives have a fitted effect of over 65% in size. The method in brief:
(§3)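 Viability measured as metabolically active cells via CellTiter-Glo luminescence following 48 hours of compound exposure, 11-point dilutions in confirmatory testing. 500-1,000 cells/well plated 5 hours before dosing; controls were DMSO and 2.3 µM bortezomib.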

A short description of test [13]: qHTS of pediatric cancer cell lines to identify multiple opportunities for drug repurposing: Confirmatory screen for NB-EBc1 cells (AID 1347115).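 Also: potency is read from the fitted curve at half-maximal effect; cells exposed to compound for 48 h before the viability read; nearly all actives have a fitted effect of over 45% in size.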 The method in brief:
as §1

Test [14] can be described thus: qHTS of pediatric cancer cell lines to identify multiple opportunities for drug repurposing: Confirmatory screen for BT-37 cells (AID 1347117). Also: potency is read from the fitted curve at half-maximal effect; nearly all actives have a fitted effect of over 55% in size. Conditions: BT-37 pediatric cancer cells, viability; activity change, negative = cytotoxic: at 45.9 µM (top of the series). A digest of the protocol:
as §1

The nature of test [15]: qHTS of pediatric cancer cell lines to identify multiple opportunities for drug repurposing: Confirmatory screen for TC32 cells (AID 1347118).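 Also: potency is read from the fitted curve at half-maximal effect; cells exposed to compound for 48 h before the read; nearly all actives have a fitted effect of over 65% in size.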 The method in brief: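 qHTS, TC32, 48 h drug treatment, CellTiter-Glo luminescence as a proxy for metabolically active cells; primary top concentration 46 µM (MIPE 11-pt, NPC 8-pt); confirmatory 11-pt.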
Test [16] in a line: qHTS of pediatric cancer cell lines to identify multiple opportunities for drug repurposing: Confirmatory screen for MG 63 (6-TG R) cells (AID 1347119). The method in brief: as §1
Test [17] can be described thus: qHTS of pediatric cancer cell lines to identify multiple opportunities for drug repurposing: Confirmatory screen for control Hh wild type fibroblast cells (AID 1347121). Also: potency is read from the fitted curve at half-maximal effect; nearly all actives have a fitted effect of over 70% in size. The method in brief: as §1
Test [18] in a line: qHTS of pediatric cancer cell lines to identify multiple opportunities for drug repurposing: Confirmatory screen for SJ-GBM2 cells (AID 1347116). Also: potency is read from the fitted curve at half-maximal effect; nearly all actives have a fitted effect of over 60% in size. The method in brief: as §3

Consider `NC(=O)N1CCC(CC(=O)N2CCC([C@H]3c4ncc(Br)cc4CCc4cc(Cl)cc(Br)c43)CC2)CC1`, for which the Potency is 21.7 µM (active) in [1]; 8.63 µM (active) in [2]; 20.9 µM (active) in test [3]; 18.7 µM (active) in [4]; 5.9 µM (active) in test [6]. In addition, the Potency result in [5] was “inactive”.
On to `CC(C=CC=C(C)C=CC1=C(C)CCCC1(C)C)=CC=CC=C(C)C=CC=C(C)C=CC1=C(C)CCCC1(C)C`, for which the Potency entry in test [1], in test [7] and in test [5] was “inactive” in each case. Further, in test [3], the Potency is 29.6 µM (active).
Turning to `CC(=O)NC(CS)C(=O)O` (centres undefined), the Potency entry in test [1], in [2], in test [3], in test [4], in [5] and in [8] was “inactive” in each case. Moreover, the Potency result in test [6] was “inactive”.
In the case of `CC(C)N(CC[C@H](c1ccccc1)c1cc(CO)ccc1O)C(C)C`, the Potency result in test [1], in test [7], in test [3], in test [4], in test [5] and in test [8] was “inactive” each time. Besides, the Potency result in test [6] was “inactive”.
Take `O=c1ccn([C@@H]2O[C@H](CO)[C@H](O)[C@@H]2F)c(=O)[nH]1`: the Potency result in test [1], in test [7] and in test [4] was “inactive” in each case.
For the molecule `Cc1cnn(C)c1C(=O)Nc1cc(Nc2ccc3c(C=Cc4ccccn4)n[nH]c3c2)ccc1F`, the Potency in [1] is 10.9 µM (active); in test [2], 38.5 µM (active); in [3], 18.7 µM (active).
`Cc1cnc(Nc2ccc(N3CCN(C)CC3)cc2)nc1Nc1cccc(S(=O)(=O)NC(C)(C)C)c1`: the Potency was 21.7 µM (active) in test [1]; 1.09 µM (active) in [2]; 5.26 µM (active) in test [3]; 7.43 µM (active) in test [4]; 16.6 µM (active) in test [5]; 5.9 µM (active) in test [8]. Moreover, the Potency in [6] is 5.9 µM (active); in [9] it was 4.65 µM (active); in test [10], 16.5 µM (active); in test [11], 7.37 µM (active); in [12] it was 18.5 µM (active); in test [13] it was 14.7 µM (active). For the same molecule, the Potency in test [14] is 5.85 µM (active); in [15], 2.33 µM (active); in test [16], 2.93 µM (active); in test [17] it was 14.7 µM (active).
As for `CC(C=CC(=O)NO)=C[C@@H](C)C(=O)c1ccc(N(C)C)cc1`, the Potency in test [1] was 1.93 µM (active); in test [2], 0.863 µM (active); in test [3], 1.32 µM (active); in [4] it was 2.35 µM (active); in test [5] it was 10.5 µM (active); in [8] it was 7.43 µM (active). The Potency was 1.48 µM (active) in test [6]; 0.585 µM (active) in test [9]; 2.93 µM (active) in [10]; 0.414 µM (active) in test [11]; 2.33 µM (active) in [12]; 2.08 µM (active) in test [18]. Moreover, the Potency in [14] was 0.827 µM (active); in test [15] it was 0.414 µM (active); in test [16] it was 1.17 µM (active); in test [17], 6.57 µM (active).
In the case of `Cn1cc(C=CC(=O)c2cccc(F)c2)cc1C=CC(=O)NO`, the Potency result in [1], in test [7], in test [5] and in [8] was “inactive” each time.
In the case of `Nc1nc(N)c2nc(-c3cccc(O)c3)c(-c3cccc(O)c3)nc2n1`, the Potency in [1] is 21.7 µM (active); in test [2], 19.3 µM (active); in [3] it was 11.8 µM (active).
